Compounds without any hit were thinned out: in the full panel of roughly 83,000, 20% have a hit.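 Single-dose data. Exposure time 48 hours. Values below 10 considered active.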 A number with no mark means an inactive call. Calls of active or inactive are those of the source.

The results in this text go back to PubChem BioAssay (NCI).

Test systems include NCI-H23 lung; NCI-H226 lung; NCI-H322M lung; HOP-62 NSCLC; NCI-H460 lung; HOP-92 NSCLC; NCI-H522 lung; A549/ATCC NSCLC; 786-0 renal; COLO 205 colon; DU-145 prostate; K-562 leukemia; MALME-3M melanoma; MDA-MB-231 breast; RXF 393 renal; SF-268 CNS; SF-295 CNS; SF-539 CNS; UACC-257 melanoma; M14 melanoma.
Common to all, as to experiment: NCI-60 one-dose screen, 48 h (100 = growth as untreated, 0 = no growth, -100 = all killed)
Holding throughout (details): 10 µM unless noted

Regarding `CCCCCCCCCCCCCCCC(=O)OCC1OC(n2cnc3c(=S)nc(N)[nH]c32)C(OC(=O)CCCCCCCCCCCCCCC)C1OC(=O)CCCCCCCCCCCCCCC` (configuration not stated), the growth in the assay on NCI-H23 lung was 66.2%; in the assay on NCI-H226 lung, 76.7%; with NCI-H322M lung, 72.2%; with HOP-62 NSCLC, 47.8%; in the assay with NCI-H460 lung it was 63.4%; with HOP-92 NSCLC it was 56%. For the same compound, the growth in the assay on NCI-H522 lung is 66.1%; in the assay on A549/ATCC NSCLC, 74.3%; in the assay on 786-0 renal, 61%; in the assay on COLO 205 colon it was 90%; in the assay on DU-145 prostate, 39.8%; in the assay with K-562 leukemia, 15.9%. In addition, the growth was 82.6% in the assay on MALME-3M melanoma; 47.4% in the assay with MDA-MB-231 breast; 164% in the assay with RXF 393 renal; 67.2% in the assay on SF-268 CNS; 21.1% in the assay with SF-295 CNS; 79.9% in the assay with SF-539 CNS. Also, the growth in the assay on UACC-257 melanoma was 88.7%; in the assay on M14 melanoma it was 34.1%.
Turning to `Cc1cc2cc3cc(C)c(N(C)C)cc3nc2cc1N(C)C`, the growth was 23.9% in the assay with NCI-H23 lung; 54.8% with NCI-H226 lung; 22.3% in the assay on NCI-H322M lung; 23.1% in the assay with HOP-62 NSCLC; 8.26% (active) in the assay on NCI-H460 lung; -37% (active) in the assay with HOP-92 NSCLC. The growth with NCI-H522 lung is -11.7% (active); in the assay with A549/ATCC NSCLC it was 7.53% (active); with 786-0 renal, 28%; with COLO 205 colon, -23.8% (active); with DU-145 prostate, 25.4%; with K-562 leukemia it was 41.5%. Also, the growth was 28.4% in the assay with MALME-3M melanoma; 63.2% in the assay on MDA-MB-231 breast; 24% with RXF 393 renal; 13.9% in the assay with SF-268 CNS; 19.4% in the assay with SF-295 CNS; 8.78% (active) in the assay with SF-539 CNS. For the same compound, the growth with M14 melanoma was 37.4%.
As for `COc1cc(NCCCCCN=C(N)NC(N)=NC(C)C)c2ncccc2c1`, the growth in the assay with NCI-H23 lung was -37.5% (active); in the assay on NCI-H226 lung it was 71.2%; in the assay on NCI-H322M lung, 50.7%; in the assay with HOP-62 NSCLC, 57%; with NCI-H460 lung, 55.7%; in the assay on HOP-92 NSCLC it was 32.5%. The growth with NCI-H522 lung was -16.1% (active); in the assay with A549/ATCC NSCLC it was 89.9%; in the assay with 786-0 renal, 92.3%; with COLO 205 colon it was -30.3% (active); in the assay with DU-145 prostate it was 104%; in the assay on K-562 leukemia, 26.1%. Further, the growth with MALME-3M melanoma is -19.2% (active); with MDA-MB-231 breast, 22%; with RXF 393 renal, 131%; in the assay with SF-268 CNS, 29%; in the assay with SF-295 CNS, 98.3%; with SF-539 CNS, 44.9%. Further, the growth is -8.06% (active) with UACC-257 melanoma and 67.7% with M14 melanoma.
`Nc1cccc(NC(=O)C(=O)Nc2cccc(N)c2)c1`: the growth is 105% in the assay on NCI-H23 lung; 93.6% in the assay on NCI-H226 lung; 109% in the assay with NCI-H322M lung; 96.1% in the assay with HOP-62 NSCLC; 117% with NCI-H460 lung; 89.8% with HOP-92 NSCLC. The growth in the assay on NCI-H522 lung is 91.7%; in the assay on A549/ATCC NSCLC, 97.1%; with 786-0 renal it was 68.5%; in the assay on COLO 205 colon, 127%; in the assay with DU-145 prostate, 107%; with K-562 leukemia it was 95.3%. The growth is 141% in the assay on MALME-3M melanoma; 104% with MDA-MB-231 breast; 87.5% in the assay with RXF 393 renal; 101% with SF-268 CNS; 98.1% in the assay with SF-295 CNS; 111% in the assay on SF-539 CNS. Moreover, the growth in the assay with M14 melanoma was 87.4%.
For the compound `CC(=O)O[C@H]1CC[C@]2(C)[C@H]3CC[C@@H]4[C@H]5[C@H](C(C)C)CC[C@]5(C(=O)OCC(CO)(CO)N=C(N)N)CC[C@@]4(C)[C@]3(C)CC[C@H]2C1(C)C`, the growth is 77.7% in the assay on NCI-H23 lung; 91.4% in the assay on NCI-H226 lung; 70.2% with NCI-H322M lung; 86.1% with HOP-62 NSCLC; -32.4% (active) in the assay with NCI-H460 lung; 32% in the assay with HOP-92 NSCLC. The growth in the assay on NCI-H522 lung was -69.6% (active); with A549/ATCC NSCLC, 54.6%; with 786-0 renal, 74.3%; in the assay with COLO 205 colon, -89.9% (active); in the assay with DU-145 prostate, 37.4%; in the assay on K-562 leukemia, -26.7% (active). Also, the growth in the assay on MALME-3M melanoma was 17%; in the assay with MDA-MB-231 breast, 42.1%; with RXF 393 renal, 40.6%; in the assay on SF-268 CNS it was 77.6%; with SF-295 CNS, 100%; with SF-539 CNS, 86.4%. The growth in the assay on UACC-257 melanoma is 90.2%; in the assay on M14 melanoma, 73.4%.
Regarding `CN(C)c1ccc(/C=C(\C#N)c2nc3ccccc3s2)cc1`, the growth is 102% with NCI-H23 lung; 101% in the assay with NCI-H226 lung; 86.8% in the assay on NCI-H322M lung; 116% in the assay on HOP-62 NSCLC; 103% in the assay on NCI-H460 lung; 104% in the assay on HOP-92 NSCLC. Also, the growth was 92.7% in the assay on NCI-H522 lung; 105% with A549/ATCC NSCLC; 96.8% in the assay with 786-0 renal; 123% in the assay with COLO 205 colon; 120% in the assay with DU-145 prostate; 119% with K-562 leukemia. In addition, the growth is 111% in the assay on MALME-3M melanoma; 106% in the assay on MDA-MB-231 breast; 116% with RXF 393 renal; 102% in the assay with SF-268 CNS; 92.9% in the assay with SF-295 CNS; 100% with SF-539 CNS. The growth in the assay on UACC-257 melanoma was 93.5%; in the assay with M14 melanoma, 110%.
With `COCCOC(=O)C1=C(C)NC(=S)NC1c1ccc2c(c1)OCO2` (configuration not stated), the growth in the assay with NCI-H23 lung was 96.2%; with NCI-H226 lung it was 90.2%; with NCI-H322M lung it was 101%; in the assay with HOP-62 NSCLC it was 98%; with NCI-H460 lung it was 112%; in the assay on HOP-92 NSCLC, 108%. Also, the growth in the assay on NCI-H522 lung is 94.3%; in the assay on A549/ATCC NSCLC it was 101%; in the assay with 786-0 renal it was 107%; in the assay with COLO 205 colon, 117%; with DU-145 prostate, 108%; with K-562 leukemia, 91.8%. For the same compound, the growth with MALME-3M melanoma is 108%; in the assay on MDA-MB-231 breast it was 105%; with RXF 393 renal it was 101%; in the assay on SF-268 CNS, 97.4%; in the assay on SF-295 CNS, 105%; in the assay with SF-539 CNS, 99.2%. Moreover, the growth with UACC-257 melanoma is 90.2%; in the assay with M14 melanoma, 104%.
`COc1cccc(/C=C\C(=O)c2ccccc2)c1`: the growth with NCI-H23 lung is 86.7%; with NCI-H226 lung, 76.7%; in the assay on NCI-H322M lung it was 85%; in the assay with HOP-62 NSCLC, 87%; in the assay on NCI-H460 lung, 78%; in the assay with HOP-92 NSCLC it was 87.6%. The growth in the assay on NCI-H522 lung is 81.2%; in the assay on A549/ATCC NSCLC it was 92.4%; in the assay on 786-0 renal it was 74.4%; in the assay with COLO 205 colon, 90.1%; with DU-145 prostate, 53.8%; with K-562 leukemia, 31%. The growth in the assay on MALME-3M melanoma was 83.4%; with MDA-MB-231 breast, 88.5%; with RXF 393 renal, 50.2%; with SF-268 CNS, 60.4%; in the assay on SF-295 CNS it was 77.5%; in the assay on SF-539 CNS, 87.7%. Further, in the assay with M14 melanoma, the growth was 85.1%.
